Among the data in PubChem BioAssay (Tox21) are Potency and outcome values, retold here.

Structures are written as SMILES. Where “and” joins values, the source holds several entries; their conditions need not be identical. Equal values may be shown once. Results filed as inconclusive are left out. Calls of active or inactive are those of the source. Unless noted, calls come from the whole dose curve; as a rule, active = well fitted curve in the direction sought with a large enough effect in the repeat runs; inconclusive = weak or mixed curves; inactive = no such curve, though single readings can be large; an effect the other way counts as inactive or inconclusive.

Assay [1] can be described thus: qHTS assay for small molecules that induce genotoxicity in human embryonic kidney cells expressing luciferase-tagged ATAD5 (AID 651632). Note: nearly all actives have a fitted effect of over 15% in size. The method in brief:
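Test compounds were delivered by pin tool onto HEK293T reporter cells (2,000/well) expressing ATAD5 fused to luciferase. After 16 hr at 37C, 5% CO2, Amplite was added for 30 min at room temperature and luminescence was measured.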
In general terms: Quantitative high-throughput screening tests each substance at several concentrations.

Assay [2] in a line: qHTS assay for small molecule agonists of the p53 signaling pathway - cell viability (AID 651633; calls by dose curve; note: nearly all actives have a fitted effect of over 30% in size; note: potency is the fitted concentration of half-maximal effect). The procedure, abridged:
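Viability counter-read: CellTiter-Glo luminescence (30 min, room temperature) in the same p53RE-bla plates. These plates had been exposed to compounds for 16 h at 37 C.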

Assay [3] can be described thus: qHTS assay for small molecules that induce genotoxicity in human embryonic kidney cells expressing luciferase-tagged ATAD5 - cell viability (AID 651634; calls by dose curve; note: nearly all actives have a fitted effect of over 25% in size; note: potency is the fitted concentration of half-maximal effect). The method in brief:
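Quantitative high-throughput format. HEK293T cells expressing ATAD5 fused to luciferase were plated at 2,000 cells/well and treated 15.5 hr with compound versus DMSO. Viability was determined by fluorescent live-cell protease substrate, 30 min at 37C.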

Assay [4] is described as follows: qHTS assay for small molecule disruptors of the mitochondrial membrane potential - cell viability (AID 720634; calls by dose curve;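 note: human HepG2 liver cancer cells; series mostly up to about 83 µM; nearly all actives have a fitted effect of over 20% in size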). The method in brief: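 Same-well counter-screen: following the MMP dye addition, CellTiter-Glo was added to 1 hr compound-treated HepG2 cells and luminescence read after 30 min at room temperature.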
Assay [5] in a line: qHTS assay to test for compound auto fluorescence at 535 nm (green) in HepG2 cells (AID 720675).
Assay [6] in a line: qHTS assay to test for compound auto fluorescence at 460 nm (blue) in HEK293 cells (AID 720678). The procedure, abridged: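 Auto fluorescence in the blue band was quantified as triamterene equivalency. HEK293 cells were seeded at 2,000/well, dosed after a 4-5 hr attachment, and kept overnight at 37C before the 405/460 nm reading.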
Assay [7] in a line: qHTS assay to test for compound auto fluorescence at 590 nm (red) in HEK293 cells (AID 720679). The method in brief: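 Autofluorescence equivalency to Rose Bengal sodium, 540/590nm, in HEK293 cells exposed overnight to 23 nL compound per well.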
Assay [8] can be described thus: qHTS assay to test for compound auto fluorescence at 535 nm (green) in HEK293 cells (AID 720680).
Assay [9] can be described thus: qHTS assay to test for compound auto fluorescence at 460 nm (blue) in HEK293 cell free culture (AID 720681). The method in brief:
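Blue fluorescence (Ex 405/Em 460 nm, triamterene-equivalent) was read immediately after pin transfer of compound or DMSO into medium (DMEM, 10% FBS) without cells.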

Assay [10] can be described thus: qHTS assay to test for compound auto fluorescence at 535 nm (green) in HEK293 cell free culture (AID 720682). The procedure, abridged:
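Green-label autofluorescence (485 nm excitation, 535 nm emission) measured on compound added to cell-free culture medium (DMEM, 10% FBS). Output is expressed relative to fluorescein.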

A short description of assay [11]: qHTS assay to test for compound auto fluorescence at 590 nm (red) in HEK293 cell free culture (AID 720683). The procedure, abridged: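 Red-channel autofluorescence of compounds in culture medium (DMEM, 10% FBS), no cells, measured at 540/590 nm. Rose Bengal sodium is the reference fluorophore for equivalence.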
Assay [12] can be described thus: qHTS assay to test for compound auto fluorescence at 590 nm (red) in HepG2 cell free culture (AID 720684). The procedure, abridged:
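Cell-free; medium MEM + 10% FBS; compound or DMSO added by pintool; read Ex 540/Em 590 nm; Rose Bengal sodium as red reference fluorophore.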

Assay [13] in a line: qHTS assay to test for compound auto fluorescence at 460 nm (blue) in HepG2 cell free culture (AID 720685). The procedure, abridged: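 Cell-free plates of MEM plus 10% FBS received 23 nL compound or DMSO vehicle; blue-channel (405/460 nm) intensity scored against triamterene as reference fluorophore.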
Assay [14] can be described thus: qHTS assay to test for compound auto fluorescence at 535 nm (green) in HepG2 cell free culture (AID 720686).
Assay [15] is described as follows: qHTS assay to test for compound auto fluorescence at 460 nm (blue) in HepG2 cells (AID 720687). The method in brief:
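Blue-channel autofluorescence (Ex/Em 405/460 nm, triamterene-equivalent) was measured after 1 hr compound exposure at 37 C, 5% CO2. Cells were HepG2, plated overnight at 37 C in MEM plus 10% FBS.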

Assay [16] deals with Glucocorticoid receptor (Homo sapiens) (UniProt P04150). As to the kind of experiment: qHTS assay to identify small molecule agonists of the glucocorticoid receptor (GR) signaling pathway (AID 720691; active = well fitted activation curve with a large enough effect in the signal ratio in the repeat runs, not every such curve was filed as active; the % refers to the signal ratio). The procedure, abridged:
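A HeLa cervical cancer line expressing GR and a glucocorticoid response element-driven beta-lactamase gene is treated with compounds for 18 h; LiveBLAzer B/G FRET substrate is then applied and fluorescence read.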

The target is the same in assay [17]. As to the kind of experiment: qHTS assay to identify small molecule antagonists of the glucocorticoid receptor (GR) signaling pathway (AID 720692; active = well fitted inhibition curve with a large enough effect in the signal ratio in the repeat runs, not every such curve was filed as active; the % refers to the signal ratio; note: potency is the fitted concentration of half-maximal effect). The method in brief: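 GRE-bla HeLa line, dex-stimulated (5 nM final). Compound exposure 18 h, 37 C. Beta-lactamase FRET read after 2 h RT substrate.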
Assay [18] is described as follows: qHTS assay to test for compound auto fluorescence at 590 nm (red) in HepG2 cells (AID 720674). The procedure, abridged: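 We screened compounds on adherent HepG2 cells, incubating them for an hour at 37 C in 5% CO2 before reading emission at 590 nm under 540 nm excitation; values reflect equivalence to Rose Bengal sodium fluorescence.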
Assay [19] can be described thus: qHTS assay for small molecule disruptors of the mitochondrial membrane potential (AID 720635). Note: potency is the fitted concentration of half-maximal effect. The method in brief:
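Mitochondrial membrane potential tracked with Mito-MPS dye, red aggregates (ex 540/em 590 nm) against green monomers (ex 490/em 535 nm). Compound treatment 1 hr at 37C, dye 30 min in HepG2.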

Chain of Glucocorticoid receptor (Homo sapiens) (P04150 whole entry, looked up): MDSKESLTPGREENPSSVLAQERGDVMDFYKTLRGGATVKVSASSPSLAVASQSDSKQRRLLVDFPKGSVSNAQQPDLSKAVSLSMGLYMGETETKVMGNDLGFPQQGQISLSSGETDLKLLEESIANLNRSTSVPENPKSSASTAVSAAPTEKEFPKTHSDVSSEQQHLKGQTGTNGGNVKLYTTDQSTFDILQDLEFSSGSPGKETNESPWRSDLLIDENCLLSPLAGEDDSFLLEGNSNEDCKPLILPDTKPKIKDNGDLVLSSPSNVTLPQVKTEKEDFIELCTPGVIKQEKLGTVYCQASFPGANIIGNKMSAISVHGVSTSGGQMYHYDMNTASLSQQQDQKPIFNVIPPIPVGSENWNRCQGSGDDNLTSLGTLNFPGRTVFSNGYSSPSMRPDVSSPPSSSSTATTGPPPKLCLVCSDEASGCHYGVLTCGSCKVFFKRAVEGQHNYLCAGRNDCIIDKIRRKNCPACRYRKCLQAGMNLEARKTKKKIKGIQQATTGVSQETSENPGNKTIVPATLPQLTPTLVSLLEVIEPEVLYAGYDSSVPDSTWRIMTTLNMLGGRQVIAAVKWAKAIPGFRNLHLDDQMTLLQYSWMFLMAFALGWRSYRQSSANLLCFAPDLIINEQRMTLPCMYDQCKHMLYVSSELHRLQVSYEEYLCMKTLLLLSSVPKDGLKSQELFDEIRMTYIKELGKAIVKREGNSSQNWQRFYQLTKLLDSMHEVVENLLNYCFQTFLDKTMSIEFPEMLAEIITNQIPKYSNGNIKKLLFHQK

As to `CCOC(=O)COc1cc(-c2nn(C)c(OC(F)F)c2Cl)c(F)cc1Cl`, the Potency result in [1], in assay [2], in assay [3], in [4] and in assay [17] was “inactive” each time. Moreover, the outcome in [5], in assay [6], in assay [7], in [8], in [9] and in assay [10] was inactive. The call in [11], in assay [12], in assay [13], in [14], in assay [15] and in assay [16] was inactive.
Turning to `CCCC(Cn1cncn1)c1ccc(Cl)cc1Cl` (stereo unspecified), the Potency result in [1], in assay [2] and in [3] was “inactive” each time. Further, the molecule was called inactive in assay [18], in assay [5], in assay [7], in [8], in assay [9] and in assay [11]. Besides, the call in assay [12], in assay [13], in [14] and in [15] was inactive. Also, the Potency in assay [17] is 49 µM (active).
For the molecule `CCCN(CCC)c1c([N+](=O)[O-])cc(S(C)(=O)=O)cc1[N+](=O)[O-]`, the Potency result in assay [1], in [2], in [3] and in assay [17] was “inactive” each time. The molecule was classed as inactive in [18], in assay [5], in [7], in assay [8], in [11] and in assay [12]. In addition, the molecule was called inactive in assay [13], in assay [14] and in assay [16].
As for `c1cc2ccc3cccc4ccc(c1)c2c34`, the Potency result in [1], in assay [2] and in assay [3] was “inactive” throughout. Moreover, the result in assay [18], in [5], in assay [7], in [8], in assay [9] and in assay [10] was inactive. For the same molecule, the outcome in assay [11], in [12], in assay [13], in assay [14], in [15] and in assay [16] was inactive.
Take `O=[N+]([O-])c1ccc(F)c([N+](=O)[O-])c1`: the Potency result in assay [1] and in assay [2] was “inactive” throughout. The Potency in assay [3] is 10.6 µM (active) and 27.6 µM (active). The molecule was called inactive in assay [18], in assay [5], in assay [6], in assay [8], in assay [9] and in assay [10]. Besides, the molecule was called inactive in [11], in assay [12], in [13], in assay [14] and in [15].
On to `CC(C)N(C(=O)COc1nnc(C(F)(F)F)s1)c1ccc(F)cc1`, for which the Potency entry in [1], in assay [2] and in [3] was “inactive” each time. Also, the molecule was classed as inactive in assay [18], in assay [5], in assay [7], in assay [8], in assay [9] and in assay [11]. The result in assay [12], in assay [13], in [14], in assay [15] and in assay [16] was inactive. Besides, in assay [17], the Potency is 49 µM (active).
In the case of `O=C(OC1CCCCC1)c1ccccc1C(=O)OC1CCCCC1`, the Potency entry in [1], in assay [2] and in [3] was “inactive” each time. Besides, the Potency in assay [19] was 28.8 µM (active). For the same molecule, the molecule was classed as inactive in [18], in [5], in assay [6], in [7], in [8] and in [9]. Further, the molecule was called inactive in assay [10], in assay [11], in assay [12], in assay [13], in assay [14] and in assay [15]. Also, the molecule was classed as inactive in assay [16].
Take `CCCCC(CC)COP(=O)(Oc1ccccc1)Oc1ccccc1` (stereo unspecified): the Potency entry in assay [1], in [2], in [3] and in assay [17] was “inactive” throughout. Further, the molecule was called inactive in assay [18], in assay [5], in assay [6], in assay [8], in assay [9] and in assay [11]. Moreover, the molecule was called inactive in [12], in assay [13], in assay [14], in assay [15] and in assay [16].
Take `CCOP(=S)(OCC)SCSCC`: the Potency result in [1], in [2], in assay [3] and in assay [4] was “inactive” in each case. The result in [5], in assay [6], in assay [7], in assay [8], in [9] and in assay [10] was inactive. Also, the molecule was called inactive in [11], in assay [12], in assay [13], in [14], in assay [15] and in assay [16].
For the molecule `O=C(N[C@H](c1ccccc1)[C@@H]1CN2CCC1CC2)c1c(Cl)ccc(C(F)(F)F)c1Cl`, the Potency entry in [1], in assay [2], in assay [3] and in assay [17] was “inactive” in each case. For the same molecule, the Potency in [19] was 43.9 µM (active). Also, the call in [18], in [5], in assay [6], in assay [7], in assay [8] and in [10] was inactive. Besides, the result in assay [11], in [12], in assay [13], in [14], in [15] and in [16] was inactive.
Consider `O=S1OC[C@@H]2[C@H](CO1)[C@]1(Cl)C(Cl)=C(Cl)[C@@]2(Cl)C1(Cl)Cl` (stereo partly specified), for which the Potency result in [1] and in assay [3] was “inactive” each time. Besides, the Potency in [2] is 61.1 µM (active). Also, the outcome in [18], in assay [5], in assay [6], in assay [8], in assay [11] and in assay [12] was inactive. In addition, the molecule was called inactive in assay [13], in [14], in assay [15] and in assay [16].
Take `CN1[C@@H]2CC[C@H]1CC(OC(=O)c1cc(Cl)cc(Cl)c1)C2` (stereo partly specified): the Potency result in assay [1], in [2], in assay [3] and in assay [4] was “inactive” each time. The molecule was called inactive in assay [18], in [5], in [6], in assay [7], in assay [8] and in [11]. Also, the molecule was classed as inactive in [12], in [13], in assay [14], in [15] and in assay [16].
On to `COC(C)(C)CCC[C@H](C)C/C=C/C(C)=C/C(=O)OC(C)C`, for which the Potency entry in assay [1] and in assay [3] was “inactive” in each case. Further, the Potency in assay [2] was 61.1 µM (active). The molecule was classed as inactive in [18], in [5], in assay [6], in [7], in assay [8] and in [9]. Further, the result in [10], in assay [11], in [12], in assay [13], in assay [14] and in [15] was inactive.
